For this assay, the system named is HepG2. In words: GSK_TCMDC: Percent inhibition of human HepG2 cell line. Test compounds present at 10uM. It counts as functional.
Turning to `COCCn1c(-c2cccc(Cl)c2)nn(-c2ccc([N+](=O)[O-])cc2C#N)c1=S`, the Inhibition worked out at 7%. Then `Cc1cccc2nc(-c3ccc(-c4cccc(CN5CCCC5CN)c4)s3)[nH]c12.O=C(O)C(F)(F)F` (stereo not given), with 20%.

In the case of `O=C(NCC1CC1)C1Cc2c([nH]c3ccc(Br)cc23)C2(CCN(CCc3ccccc3)CC2)N1` (stereo not given), the Inhibition was determined as 14%.

`O=C(Nc1cccc(C(F)(F)F)c1)c1ccc(S(=O)(=O)NCC2CCN(CC3CCCCC3)CC2)cc1.O=C(O)C(F)(F)F` showed an Inhibition of 24%. `CN1CCN(CCCN(Cc2cccc(-c3ccc(CNCc4ccc5c(c4)OCO5)cc3)c2)C(=O)CCC2CCCC2)CC1.O=C(O)C(F)(F)F` yielded an Inhibition of 91%.

On to `O=C(Nc1ccc(Cl)cc1)c1cccc2nc(C(F)(F)F)[nH]c12`, for which the Inhibition worked out at 84%.

As to `CC(C)(C)NCC(O)COc1ccc(Cl)cc1C1=NNC(=O)CC1.Cl` (stereo not given), the Inhibition came to 6%. To `COCCNc1nc(N2CCC(CNC(=O)c3ccc(-c4ccc(C(=O)N(C)C)cc4C)cc3)CC2)nc2cc(OC)c(OC)cc12` belongs 12%; to `CN(C)c1ccc(-c2csc(C(=O)NC3CCN(CCC(C)(C)C)C3)c2)cc1.O=C(O)C(F)(F)F` (stereo not given), 20%; to `CC(C)(C)c1ccc(C(=O)NC2CCC(CCN3CCc4ccc(S(C)(=O)=O)cc4CC3)CC2)cc1C(F)(F)F` (stereo not given), 54%. Then `CC(=O)c1cccc(NC(=O)NC2CCN(c3ccnc(Nc4ccc(F)cc4)n3)C2)c1` (stereo not given), with 10%. Then `COc1c(C2CCN(CCCCNC(=O)c3cc(-c4ccc(Cl)cc4)[nH]c3C)CC2)ccc2c1CCCC2`, with 53%. `COc1cc([N+](=O)[O-])ccc1NC(=O)c1cc(Cl)ccc1O` registered an Inhibition of 92%.

As for `COc1cc(Cc2cnc(N)nc2N)ccc1OCc1ccc(-c2csnn2)cc1`, the Inhibition came out at 33%. Then `Cn1c(=O)c(-c2c(Cl)cccc2Cl)cc2cnc(Nc3ccc(N4CCOCC4)cc3)nc21`, with 64%; and `O=C(O)/C=C/c1cccc(F)c1F`, with 58%. `CCCN(CCC)CCOc1ccc(C(O)(C#CC(O)(c2ccc(OCCN(CCC)CCC)cc2)c2cccc(Cl)c2)c2cccc(Cl)c2)cc1` (stereo not given): the Inhibition was determined as 100%. The compound `Cc1ccc(NC(=O)NC2CCN(CCC(NC(=O)Cc3ccccc3)c3ccc(Cl)c(Cl)c3)CC2)cc1` (stereo not given) yielded an Inhibition of 16%. In the case of `Br.C=CCc1cc(C)ccc1OCCCON1C(N)=NC(N)=NC1(C)C`, the Inhibition is given as 64%. Then `O=C(/C=C/c1ccc(Cl)c(Cl)c1)NCCCCCN1CCC(NC(=O)c2ccc(F)cc2F)CC1`, with 17%; and `Fc1ccccc1COc1ccc(Nc2ncnc3ccc(I)cc23)cc1Cl`, with 17%. For `COc1ccc(Nc2nc(NCc3ccco3)c3ccccc3n2)cc1.Cl`, the Inhibition came out at 38%. To `O=C1COC2(CN1CC1CCN(Cc3ccc(O)c(Cl)c3)C1)c1ccccc1-c1ccccc12.O=CO` (stereo not given) belongs 6%; to `COc1ccc2c(NN=Cc3cccnc3)ccnc2c1`, 3%.

Compound `Cn1cc(CN2CCCC(COC(c3ccc(F)cc3)c3ccc(F)cc3)C2)cn1` (stereo not given) registered an Inhibition of 15%.

Regarding `O=C(O)C(F)(F)F.c1ccc(CNCc2cccc(-c3csc(-c4nc5ccccc5[nH]4)c3)c2)cc1`, the Inhibition worked out at 24%. Then `Nc1ccc2nc(C=Cc3ccc(Cl)cc3)[nH]c2c1`, with 19%. In the case of `Cc1nc2ccc(NC(=O)c3cc(S(=O)(=O)N(C)C)ccc3Cl)cc2s1`, the Inhibition is on record as 20%.

`COc1ccc(Oc2cnc(N)nc2N)c(C(C)C)c1` gave an Inhibition of 58%. Compound `Cc1ccccc1C1CCN(C2CCC(NC(=O)c3ccc(-c4cccc(C(F)(F)F)c4)o3)CC2)CC1` (stereo not given) had an Inhibition of 56%. To `COc1cc2c(cc1OC)C(c1ccc(Br)cc1)CN(C)CC2.Cl` (stereo not given) belongs 8%; to `CCn1ncc(Cl)c1CN(C)S(=O)(=O)c1ccc(Br)cc1`, 9%; to `Cc1nc(-c2ccc(C#N)cc2)sc1C(=O)NCCCCN1CCC(c2ccc3c(c2OCCO)CCCC3)CC1.Cl`, 14%. As for `COc1ccc(CC(=O)NC(CCN2CCC3(CC2)CN(S(C)(=O)=O)c2ccccc23)c2ccc(Cl)c(Cl)c2)cc1OC` (stereo not given), the Inhibition is recorded as 10%.

As to `OC(CNc1ccnc(Nc2cccc(OCCCN3CCOCC3)c2)n1)c1ccccc1` (stereo not given), the Inhibition was determined as 48%. Then `c1ccc(CCNc2nc(NCC(c3ccccc3)c3ccccc3)c3nc[nH]c3n2)cc1`, with 9%; and `CCN1CCN(Cc2ccc3nc(-c4cc(C)n(Cc5cc(Cl)ccc5OCc5ccccc5)n4)[nH]c3c2)CC1.Cl`, with 11%. To `CCCc1cc(NC2CCN(C)CC2)nc(Nc2ccc(C)cc2)n1` belongs 25%. To `Cc1cc(=NN=Cc2ccccc2Cl)c2cc(C(F)(F)F)ccc2[nH]1` belongs 0%.

Regarding `CCOC(=O)N[C@@H]1CN[C@@H](C#Cc2cc3c(Nc4ccc(OCc5cccc(F)c5)c(Cl)c4)ncnc3s2)C1`, the Inhibition was determined as 8%.

(Values after ChEMBL document CHEMBL1157539, “Thousands of chemical starting points for antimalarial lead identification” (Nature, 2010).)
